Laboratory results: the supplement of paper PMC12669032

Each compound was assayed on Parabacteroides merdae (assay: growth AUC relative to DMSO control (median of replicates) (fraction); higher = more growth (less inhibition), active = hit call of the paper). Conditions: 20 µM; 24 h;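 active = AUC reduced over 20% with Padj below 0.05 in at least 2 of 3 replicates; inactive = otherwise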.
How it was run: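 Gut bacteria were grown singly in mGAM at 37 °C without oxygen, from OD600 0.05, alongside 20 µM compound in 1% DMSO, and OD600 was read each hour for 24 h. Area under the growth curve was normalised to the median of solvent-only wells per plate, or to row and column medians on the industrial chemical plate. The minimum OD was set to 0 beforehand, and the reported value is the median of three biological replicates grown on separate days.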

Growth AUC, inactive:
N#Cc1cc(Cl)c(O)c(Cl)c1 0.93, CCc1cccc(C)c1N(C(=O)C(=O)O)C(C)COC (centres undefined) 1.01, CCC([O-])=C1C(=O)CC(C(=O)[O-])CC1=O.[Ca+2] (centres undefined) 0.996, COC1CCC2(CC1)NC(=O)C(c1cc(C)ccc1C)C2O (centres undefined) 1.02, O.O=C(Nc1ccc(Cl)c(Cl)c1)Nc1cc(Cl)ccc1Oc1ccc(Cl)cc1S(=O)(=O)[O-].[Na+] 0.861, NC(=O)c1nn(-c2c(Cl)cc(C(F)(F)F)cc2Cl)c(N)c1S(=O)C(F)(F)F (centres undefined) 0.962, Cc1nn(C)c(F)c1C(=O)Nc1ccccc1C(C)CC(C)C (centres undefined) 0.946, CCOC(=O)c1nc(C(Cl)(Cl)Cl)n(-c2ccc(Cl)cc2Cl)n1 0.965, CCCCOCN(C(=O)CS(=O)(=O)[O-])c1c(CC)cccc1CC.[Na+] 0.962, CCc1cccc(CC)c1N(COC)C(=O)CS(=O)(=O)[O-].[Na+] 1.01, CCN(CC)C(=O)c1cccc(C)c1 1.04, COC(=O)c1c(Cl)ccc(Cl)c1OC 1.01, CCN(CC)c1nc(C)cc(=O)[nH]1 1, CC(C)CNC(=O)N1CCNC1=O 1.01, COC(=O)c1ccccc1S(=O)(=O)NC(=O)n1nc(OCC(C)O)n(C)c1=O (centres undefined) 0.996, CCCNCCOc1c(Cl)cc(Cl)cc1Cl 0.997, CCCCCCCC/C=C\CCCCCCCCCCCC(=O)O 1.01, S=C([S-])NCCNC(=S)[S-].S=C([S-])NCCNC(=S)[S-].[Mn+2].[Zn+2] 1.01, Cc1cc(C)cc(OCC(C)Nc2nc(N)nc(C(C)(C)F)n2)c1 (centres undefined) 0.87, CCOc1ccc(C2(C(=O)OC(C#N)c3cccc(Oc4ccccc4)c3)CC2(Cl)Cl)cc1 (centres undefined) 0.943, CCNc1nc(NCC)nc(OC)n1 1, O=c1cccc2n1CCn1c-2cccc1=O 1.01, CCOCOc1ccc(C(=O)Nc2cccc(Cl)c2Cl)cc1 0.961, Cn1cc(C(=O)Nc2ccccc2-c2cc(F)c(F)c(F)c2)c(C(F)F)n1 0.937, CCOCN(C(=O)C(=O)O)c1c(C)cccc1CC 1.01, NC(Cn1cncn1)C(=O)O (centres undefined) 1.01, N#Cc1ccc(CC(=NNC(=O)Nc2ccc(OC(F)(F)F)cc2)c2cccc(C(F)(F)F)c2)cc1 (mixture of isomers) 0.936, C=O 1.03, COC(=O)c1ccc(C(=O)OC)cc1 0.993, N#Cc1c(N)nc(NC2CC2)nc1N 1, C#CCN(C)c1c(C#N)cnn1-c1nn2c(c1Cl)CCCC2 1.01, NS(=O)(=O)[O-].[NH4+] 1.06, O=C(O)Cc1c[nH]c2ccccc12 1.02, CCc1nc2ncnn2c(N)c1CCCC(=O)O.Cl 0.997, Cc1cc(C)cc(O)c1 0.988, CCOC(=O)/C(Cl)=C/c1cc(N2C(=O)C3=C(CCCC3)C2=O)ccc1Cl 0.948, c1ccc2c(c1)Cc1ccccc1-2 1.02, CCSc1nc(NC(C)C)nc(NC(C)C)n1 0.91, c1ccc2cc3ccccc3cc2c1 0.958
